Laboratory results reported in PubChem BioAssay (NCATS).
Records with an inconclusive call do not appear. Calls of active or inactive are those of the source. Unless noted, calls come from the whole dose curve; as a rule, active = well fitted curve in the direction sought with a large enough effect; inconclusive = small, poorly fitted or top-dose-only effect, or another doubt; inactive = no such curve, though single readings can be large; an effect the other way counts as inactive or inconclusive.

How the values were obtained:
[1] = Primary qHTS for inhibitors of nuclear receptor binding SET domain protein 2 (NSD2) in an isogenic RCH-ACV NSD2 p.E1099K mutant (9B) (AID 1645876); details: RCH-ACV NSD2 E1099K (9B) viability, CellTiter-Glo, 72 h; series mostly up to 44.9 µM; note: nearly all actives have a fitted effect of over 70% in size; note: potency is the fitted concentration of half-maximal effect
[2] = Primary qHTS for inhibitors of nuclear receptor binding SET domain protein 2 (NSD2) in an RCH-ACV wild type WT cells (2C) (AID 1645877); details: RCH-ACV (leukaemia line) NSD2 WT (2C) viability, CellTiter-Glo, 72 h; series mostly up to 44.9 µM; note: nearly all actives have a fitted effect of over 70% in size; note: potency is the fitted concentration of half-maximal effect
[3] = target: Cytochrome P450 2D6 (Homo sapiens) (UniProt P10635); assay: Cytochrome P450 family 2 subfamily D member 6 (CYP2D6) small molecule antagonists: luciferase biochemical (cell-free) qHTS assay (AID 1645840; active = well fitted curve in the direction sought with a large enough effect in the repeat runs; an effect the other way counts as inactive or inconclusive; note: % is set by controls: 0 for no effect and ±100 for the full control effect; nearly all actives have a fitted effect of over 55% in size); details: P450-Glo CYP2D6 enzyme, luciferin luminescence, 1 h; series mostly up to 57.4 µM
Cytochrome P450 2D6 (Homo sapiens), sequence (P10635 whole entry, looked up): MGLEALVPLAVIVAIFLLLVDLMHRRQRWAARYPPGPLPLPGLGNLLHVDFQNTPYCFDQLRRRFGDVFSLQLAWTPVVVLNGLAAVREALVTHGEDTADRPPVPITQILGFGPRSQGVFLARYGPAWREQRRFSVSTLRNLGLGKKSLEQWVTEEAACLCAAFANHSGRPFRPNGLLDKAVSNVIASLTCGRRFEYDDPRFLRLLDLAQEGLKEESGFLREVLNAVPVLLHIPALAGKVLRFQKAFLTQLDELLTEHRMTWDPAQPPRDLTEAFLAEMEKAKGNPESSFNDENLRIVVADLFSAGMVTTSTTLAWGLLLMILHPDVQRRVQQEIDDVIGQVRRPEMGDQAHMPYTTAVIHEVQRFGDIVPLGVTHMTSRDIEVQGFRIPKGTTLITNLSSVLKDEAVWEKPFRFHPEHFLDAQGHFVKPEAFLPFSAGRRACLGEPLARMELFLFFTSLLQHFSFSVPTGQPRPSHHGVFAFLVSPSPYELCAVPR
How it was run: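 P450-Glo CYP2D6 system: proluciferin substrate converted by enzyme to luciferin, read by luminescence proportional to activity. Enzyme-substrate mix with compound 10 min at room temperature, then NADPH regeneration 1 h before detection reagent.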

[4] = target: Cytochrome P450 2C9 (Homo sapiens) (UniProt P11712); assay: Cytochrome P450 family 2 subfamily C member 9 (CYP2C9) small molecule antagonists: luciferase biochemical (cell-free) qHTS assay (AID 1645842; active = well fitted curve in the direction sought with a large enough effect in the repeat runs; an effect the other way counts as inactive or inconclusive; note: potency is the fitted concentration of half-maximal effect; nearly all actives have a fitted effect of over 55% in size); details: P450-Glo CYP2C9 enzyme assay, luciferin luminescence; series mostly up to 57.4 µM
Cytochrome P450 2C9 (Homo sapiens), sequence (P11712 whole entry, looked up): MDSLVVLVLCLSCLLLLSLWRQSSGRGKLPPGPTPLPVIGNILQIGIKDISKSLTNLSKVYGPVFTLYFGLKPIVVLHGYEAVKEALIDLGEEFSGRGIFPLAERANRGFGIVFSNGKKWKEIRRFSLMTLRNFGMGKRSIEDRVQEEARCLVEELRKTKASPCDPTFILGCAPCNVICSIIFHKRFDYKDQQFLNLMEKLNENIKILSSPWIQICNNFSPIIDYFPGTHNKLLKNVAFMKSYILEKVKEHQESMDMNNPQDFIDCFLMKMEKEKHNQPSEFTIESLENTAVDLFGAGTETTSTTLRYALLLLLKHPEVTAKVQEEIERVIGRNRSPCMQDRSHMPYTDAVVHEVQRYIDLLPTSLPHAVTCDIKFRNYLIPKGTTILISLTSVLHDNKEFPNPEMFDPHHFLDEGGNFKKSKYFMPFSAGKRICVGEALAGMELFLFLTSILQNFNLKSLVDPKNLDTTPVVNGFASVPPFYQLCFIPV
How it was run: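 P450-Glo CYP2C9 system: proluciferin substrate with enzyme in mix containing 0.4% BSA, 10 min at room temperature, then NADPH regeneration solution added and incubated 1 h at 37C. Detection reagent stopped reaction; luminescence read after 20 min as RLU.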

[5] = target: N-terminal Xaa-Pro-Lys N-methyltransferase 1 (Homo sapiens) (UniProt Q9BV86); assay: Confirmatory qHTS for Inhibitors of N-terminal methyltransferase 1 (NTMT1): MTaseGlo Assay (AID 1645874); details: NTMT1 enzyme, MTase-Glo SAH luminescence; series mostly up to 100 µM; note: potency is the fitted concentration of half-maximal effect; nearly all actives have a fitted effect of over 65% in size
N-terminal Xaa-Pro-Lys N-methyltransferase 1 (Homo sapiens), sequence (Q9BV86 whole entry, looked up): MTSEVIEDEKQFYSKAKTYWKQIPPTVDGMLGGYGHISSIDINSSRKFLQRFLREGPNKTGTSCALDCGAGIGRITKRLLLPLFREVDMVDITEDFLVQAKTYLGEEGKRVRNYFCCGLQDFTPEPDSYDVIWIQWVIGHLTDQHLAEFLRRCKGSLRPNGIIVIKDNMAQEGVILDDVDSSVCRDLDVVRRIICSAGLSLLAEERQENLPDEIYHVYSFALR
How it was run: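 Room-temperature NTMT1 reaction, 30 min, with 100 uM SAM and 1 uM SPKRIA substrate; enzyme 125 nM. Read-out: MTase-Glo luminescence, normalized to no-enzyme and DMSO controls.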

[6] = target: Catechol O-methyltransferase (Homo sapiens) (UniProt P21964); assay: Confirmatory Screen for Target Class Profiling of Small Molecule Inhibitors of Methyltransferases (AID 1745852); details: MTase-Glo luminescence, SAH detection, recombinant enzyme; measured here: COMT max response; stronger effect = lower value
Catechol O-methyltransferase (Homo sapiens), sequence (P21964 whole entry, looked up): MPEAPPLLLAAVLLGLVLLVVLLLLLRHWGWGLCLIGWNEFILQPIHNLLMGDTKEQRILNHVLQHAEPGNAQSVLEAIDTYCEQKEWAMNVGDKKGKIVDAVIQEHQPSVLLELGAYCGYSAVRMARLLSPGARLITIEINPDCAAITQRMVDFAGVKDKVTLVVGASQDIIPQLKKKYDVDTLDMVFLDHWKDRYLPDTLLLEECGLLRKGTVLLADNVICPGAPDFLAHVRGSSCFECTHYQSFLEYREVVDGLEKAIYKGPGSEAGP

## C=C1CCC2C(C)(COC(C)=O)CCCC2(C)C1CCC(C)CC(=O)O (centres undefined)
[1]
  Potency: inactive
[2]
  Potency: inactive

## Cn1ncnc1COc1nn2c(-c3cc(F)ccc3F)nnc2cc1C(C)(C)C
[3]
  Potency: inactive
[2]
  Potency: 1.03 µM (active)

## CC1=C(C)C(=O)OC(C(C)C2CCC3C4C5OC5C5(O)CC(OC6OC(CO)C(OC7OC(C)C(O)C(O)C7O)C(O)C6O)CC(O)C5(C)C4CCC23C)C1 (centres undefined)
[1]
  Potency: inactive
[2]
  Potency: inactive

## C=C(CCC1=C(C)[C@H]2[C@H](CC3[C@@H]4CC=C5C[C@@H](O)C[C@@H](O)[C@]5(C)C4[C@H](O)C[C@@]32C)O1)CO[C@@H]1O[C@H](CO)[C@@H](O)[C@H](O)[C@H]1O (some centres undefined)
[1]
  Potency: 483 nM (active)
[2]
  Potency: 0.963 µM (active)

## CC/C=C\C/C=C\C/C=C\CCCCCCCC(=O)OCC(O)COC1OC(CO)C(O)C(O)C1O (centres undefined)
[1]
  Potency: inactive
[2]
  Potency: inactive

## CC1(C)C[C@H](O)C[C@@]2(C)OC(=O)C=C12
[1]
  Potency: inactive
[2]
  Potency: inactive

## CC(C)=CCC/C(C)=C/CC/C(C)=C/COC1OC(COC2OCC(OC3OCC(O)C(O)C3O)C(O)C2O)C(O)C(OC2OC(C)C(OC3OC(C)C(OC4OCC(OC5OC(C)C(O)C(O)C5O)C(O)C4O)C(O)C3O)C(O)C2O)C1O (centres undefined)
[1]
  outcome: inactive [at 9.23 µM]
[2]
  outcome: inactive [at 9.23 µM]

## COc1cc(N2CCC(N3CCN(C)CC3)CC2)ccc1Nc1ncc(Cl)c(-c2c[nH]c3ccccc23)n1
[4]
  Potency: 19 µM (active)
[5]
  Potency: 55.5 µM (active)
[1]
  Potency: 1150 nM (active)
[2]
  Potency: 1.84 µM (active)
[6]
  activity: -23.6%
